Reference: PubChem BioAssay (NCI)
Where “and” joins values, the source holds several entries; their conditions need not be identical. Equal entries are not always repeated. About 83,000 compounds went through this panel and 20% of them were active in at least one assay; those are over-represented in the sample as a whole.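 Compound tested at a single concentration for 48 hours in 96-well plates; a percent growth value below 10 was scored as active.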 Calls of active or inactive are those of the source.

Experiments:
Experiment in all cases: NCI-60 one-dose screen, 48 h (100 = growth as untreated, 0 = no growth, -100 = all killed)
[1] = test system: SK-MEL-2 melanoma
[2] = test system: EKVX NSCLC
[3] = test system: SN12C renal
[4] = test system: UO-31 renal
[5] = test system: TK-10 renal
[6] = test system: ACHN renal
[7] = test system: CAKI-1 renal
[8] = test system: A498 renal
[9] = test system: CCRF-CEM leukemia
[10] = test system: MOLT-4 leukemia
[11] = test system: SR leukemia
[12] = test system: RPMI-8226 leukemia
[13] = test system: OVCAR-5 ovarian
[14] = test system: OVCAR-4 ovarian
[15] = test system: SK-OV-3 ovarian
[16] = test system: IGROV1 ovarian
[17] = test system: OVCAR-3 ovarian
[18] = test system: HS 578T breast
[19] = test system: NCI/ADR-RES ovarian
[20] = test system: OVCAR-8 ovarian; details: 10 µM

Measured: growth

CN(Cc1cnc2nc(N)nc(N)c2n1)c1ccc(C(=O)N[C@@H](CCC(=O)O)C(=O)O)cc1
active: [8]; 2.5 µM -11.8% | [19]; 10 µM 7.09%
inactive: [1]; 2.5 µM 93.1% | [1]; 10 µM 83.2% | [2]; 2.5 µM 41.5% | [2]; 10 µM 47% | [3]; 2.5 µM 33.3% | [3]; 10 µM 26.9% | [4]; 2.5 µM 37.8% | [4]; 10 µM 32.3% | [5]; 2.5 µM 66.9% | [5]; 10 µM 67.7% | [6]; 2.5 µM 24.9% | [6]; 10 µM 29.4% | [7]; 2.5 µM 19.2% | [7]; 10 µM 15.5% | [9]; 2.5 µM 12.9% | [9]; 10 µM 18.8% | [10]; 2.5 µM 14.7% | [10]; 10 µM 10.9% | [11]; 2.5 µM 32% | [11]; 10 µM 26.8% | [12]; 2.5 µM 33.9% | [12]; 10 µM 41.7% | [13]; 2.5 µM 41.1% | [13]; 10 µM 27.2% | [14]; 2.5 µM 93.4% | [14]; 10 µM 105% | [15]; 2.5 µM 75% | [15]; 10 µM 56.2% | [16]; 2.5 µM 38.7% | [16]; 10 µM 21% | [17]; 2.5 µM 54.2% | [17]; 10 µM 47.8% | [18]; 2.5 µM 27.4% | [19]; 2.5 µM 29%

COc1ccc2sc3cccc(NCCN(C)C)c3c(=O)c2c1
17.4% (inactive) and -2.55% (active): [4]; 10 µM
77.8% (inactive) and 5.39% (active): [8]; 10 µM
64.7% (inactive) and -8.94% (active): [14]; 10 µM
57.2% (inactive) and 3.91% (active): [15]; 10 µM
40.9% (inactive) and 7.16% (active): [20]
21.3% (inactive) and -28.3% (active): [6]; 10 µM
70.2% (inactive) and -6.71% (active): [12]; 10 µM
45.1% (inactive) and 9.54% (active): [3]; 10 µM
81.2% (inactive) and 8.98% (active): [18]; 10 µM
41.2% (inactive) and -2.42% (active): [16]; 10 µM
53.1% (inactive) and 9.58% (active): [13]; 10 µM
active: [10]; 10 µM 8.84% and -15.2% | [11]; 10 µM -31.7%
23.8% (inactive) and -29.8% (active): [7]; 10 µM
inactive: [1]; 10 µM 77.3% and 70.7% | [2]; 10 µM 26.2% | [5]; 10 µM 36.1% and 32.2% | [9]; 10 µM 21.3% | [17]; 10 µM 61.6% and 22.1% | [19]; 10 µM 48.5% and 14.7%

CC/C(=C(\c1ccccc1)c1ccc(OCCN(C)C)cc1)c1ccccc1
active: [1]; 12.5 µM -50% | [4]; 12.5 µM -62.4% | [7]; 12.5 µM 9.74% | [8]; 12.5 µM -6.6% | [9]; 12.5 µM -14.1% | [10]; 12.5 µM -10.8% | [11]; 10 µM -18.9% | [11]; 12.5 µM -27.2% | [12]; 10 µM -28.3% | [12]; 12.5 µM -38.1% | [13]; 12.5 µM -83.1% | [14]; 12.5 µM 2.45% | [16]; 12.5 µM -20.4% | [17]; 12.5 µM -6.16% | [18]; 12.5 µM -70.9% | [19]; 12.5 µM -41.2%
inactive: [1]; 10 µM 68.5% | [2]; 10 µM 60% | [2]; 12.5 µM 36.5% | [3]; 10 µM 47.7% | [3]; 12.5 µM 37.1% | [4]; 10 µM 40.3% | [5]; 10 µM 51.9% | [5]; 12.5 µM 56.2% | [6]; 10 µM 60.6% | [6]; 12.5 µM 25.9% | [7]; 10 µM 29.1% | [8]; 10 µM 64.1% | [9]; 10 µM 34.6% | [10]; 10 µM 33.3% | [20] 60.5% | [14]; 10 µM 46.3% | [15]; 10 µM 76.8% | [15]; 12.5 µM 32.6% | [16]; 10 µM 41.2% | [17]; 10 µM 52.9% | [18]; 10 µM 60.5% | [19]; 10 µM 43.2%

CC[C@@]1(O)C(=O)OCc2c1cc1n(c2=O)Cc2cc3c(CN(C)C)c(O)ccc3nc2-1
9.24% (active) and 18.9% (inactive): [2]; 10 µM
inactive: [3]; 10 µM 13.6% and 14.3% | [14]; 10 µM 14% | [15]; 10 µM 10.6% and 20.4% | [16]; 10 µM 15.3% | [18]; 10 µM 28.5%
8.58% (active) and 13.8% (inactive): [13]; 10 µM
active: [1]; 10 µM -36.9% and -18.1% | [4]; 10 µM -45.7% and -74.6% | [5]; 10 µM 2.54% and -4.42% | [6]; 10 µM -40% and -40.5% | [7]; 10 µM -35% and -16.2% | [8]; 10 µM -50.8% and -69.4% | [9]; 10 µM -28.7% | [10]; 10 µM -3.69% and -19.2% | [11]; 10 µM -5.49% | [12]; 10 µM -28.3% | [20] 3.57% | [17]; 10 µM -21.7% and -9.74%
13.9% (inactive) and 5.76% (active): [19]; 10 µM
